About 4,300 (8.3%) of roughly 52,000 compounds were called active. No stated cut-off is given here; in the data, active means survival mostly below about 52% (no sharp cut-off); inactive means mostly above about 56%. For the sample, actives were picked, then their nearest neighbours and some compounds at random.

The test system of the test is DeltatarO mutant. Kind of test: growth inhibition of S. aureus wild type versus tarO mutant, primary screen, teichoic acid synthesis inhibitors, RN4220, OD600 (AID 463173). The following applies: OD600, 18 h, stronger effect = lower value, screened at 18.75 µg/mL (by protocol).
For the compound `Cc1ccc2oc(-c3ccc(C)c(NC(=O)C(C)(C)Oc4ccc(Cl)cc4)c3)nc2c1`, the survival was 13% (active). `CCCCn1cc(S(=O)(=O)c2ccc(Cl)cc2)c(=O)c2cc(F)c(N3CCCC(C)C3)cc21` (stereo unspecified): the survival is 117% (inactive).

`COc1cccc(/C=C2/SC(=O)N(C)C2=O)c1O`: the survival is 83% (inactive). As for `COc1ccc(-c2noc(N3CCC(C(=O)N4CCN(c5ccccc5OC)CC4)CC3)n2)cc1`, the survival is 61% (inactive). For the compound `Cc1ccc(Nc2c(-c3ccncc3)nc3ccc(C)cn23)cc1`, the survival was 102% (inactive). `CC(=O)NCCNC(=O)CCCc1nnc2n(C)c(=O)c3sccc3n12`: the survival was 93% (inactive). For `COc1ccc(-n2c(SCc3nc(-c4ccc(C)cc4)no3)nnc2-c2ccncc2)cc1`, the survival was 57% (inactive). On to `Cc1nn(-c2ccccc2)c2sc(C(=O)Nc3ccccc3Br)cc12`, for which the survival is 9% (active). For `CCC(CC)c1nn2c(=O)cc(COc3ccc(NC(=O)c4ccccc4Cl)cc3)nc2s1`, the survival was 94% (inactive).

For `c1ccc(CNc2nc3c(-c4ccccc4)nnn3c3ccccc23)cc1`, the survival is 75% (inactive). Turning to `Cc1ccc(C(=O)Nc2c(-c3ccccc3)nc3ccccn23)cc1C`, the survival is 34% (active). The result for `CC(C)Oc1ccc(CNC(=O)Cn2c(=O)oc3ccccc32)cc1` reads 77% (inactive).

On to `O=C(O)CSc1nc2c(c(C(F)(F)F)n1)CCc1ccccc1-2`, for which the survival was 96% (inactive). For the compound `Cn1c(=O)c2c(nc(NCCc3ccccc3)n2Cc2cccc(Br)c2)n(C)c1=O`, the survival was 50% (inactive). With `CC(C)Sc1ncc(Cl)c(C(=O)Nc2ccc(S(=O)(=O)N(C)c3ccccc3)cc2)n1`, the survival was 55% (inactive). The result for `O=C(NCCn1cc(SCc2cccc(F)c2)c2ccccc21)c1cccc(C(F)(F)F)c1` reads 35% (active); that for `COc1cc(C2NC(=O)NC(C)=C2C(=O)Nc2cc(C)cc(C)c2)ccc1O` (stereo unspecified), 38% (active). On to `O=C(c1ccccc1)c1ccccc1NC(=O)c1ccccc1C(=O)O`, for which the survival is 67% (inactive).

For `CC(=O)Nc1ccccc1-c1nc2ccccc2n(CC(=O)Nc2cccc(C)c2C)c1=O`, the survival is 117% (inactive). Consider `CCOC(=O)c1ccc(NC(=O)Cn2c(=O)cc(C(F)(F)F)c3c(C)nn(C)c32)cc1`, for which the survival was 95% (inactive). As for `COc1ccc2cc(C(=O)NCc3ccc4c(c3)CCN4C(=O)c3ccc(F)cc3)[nH]c2c1`, the survival is 86% (inactive). For the compound `CCCc1ccc(OCc2ccc(C(=O)Nc3ccccc3C(=O)OC)o2)cc1`, the survival is -2% (active). Take `CC(=O)c1ccc(NC(=O)c2cc3c([nH]c2=O)CC(c2ccccc2)CC3=O)cc1` (stereo unspecified): the survival was 63% (inactive).

With `CCOC(=O)CNC(=O)Nc1cc(C(=O)NCc2ccc(C(C)C)cc2)ccc1N1CCCC1`, the survival was 93% (inactive). `O=C(Nc1ccc2oc(-c3ccc4ccccc4c3)nc2c1)c1ccc(Cl)c(Cl)c1`: the survival is 83% (inactive). In the case of `CCN1CCN(c2ncc3c(n2)CCN(Cc2ccccc2C)C3)CC1`, the survival is -1% (active). The result for `CC(C)NC(=O)Nc1ccc2c(c1)N(C)C(=O)c1ccccc1S2` reads 117% (inactive); that for `CCCn1c(N2CCN(Cc3ccc(Cl)cc3)CC2)nc2ccccc21`, 91% (inactive); that for `Cc1cccc(NC(=O)CSc2nc3n[nH]c(C)c3c(=N)n2-c2cccc(Cl)c2)c1`, 55% (inactive). As to `COC(=O)c1ccccc1NC(=O)c1cc(CN2CCCC2)on1`, the survival was 75% (inactive). For the compound `CCOC(=O)c1ccc(N2C(=O)c3n[nH]c(-c4ccco4)c3C2c2cccc(O)c2)cc1` (stereo unspecified), the survival is -8% (active).

For the compound `Cc1cc(Nc2ccccc2O)nc(C)n1`, the survival was 67% (inactive).

Turning to `Clc1ccc(OCc2nc(-c3ccc(-n4cccc4)cc3)no2)cc1`, the survival was 163% (inactive). As for `O=C(CSc1nc2ccsc2c(=O)n1Cc1ccccc1Cl)NCc1ccc(Cl)cc1`, the survival was 101% (inactive). The result for `CCc1cccc(NC(=O)C(Cc2ccccc2)NS(=O)(=O)c2cccs2)c1` (stereo unspecified) reads 44% (active); that for `COC(=O)c1c(NC(=O)COc2cccc(C(F)(F)F)c2)sc2c1CCCC2`, 49% (inactive).

`O=C(Nc1ccccn1)c1cccs1`: the survival is 109% (inactive). Then `COc1ccc(NS(=O)(=O)c2ccc3c(c2)[C@H]2C=CC[C@H]2[C@@H](c2ccc(C(=O)O)cc2)N3)cc1`, with 72% (inactive); and `CCOc1ccc(NS(=O)(=O)c2ccc3nc(-c4ccccc4)[nH]c3c2)cc1`, with 64% (inactive). For `COc1cccc2cc(C(=O)N3CCCCC3)c(=O)oc12`, the survival was 85% (inactive). As for `COc1ccccc1NC(=O)Cn1nnc(C(=O)NCc2ccc3c(c2)OCO3)c1N`, the survival was 103% (inactive). Then `COC(=O)c1c(N)n(-c2ccc(OC)c(OC)c2)c2nc3ccccc3nc12`, with 94% (inactive); and `Cc1ccc(NC(=O)Cn2c(SCc3cccc(F)c3)nc3ccncc32)c(C)c1`, with 83% (inactive); and `Cc1nnc(NC(=O)c2nc(S(=O)(=O)Cc3ccccc3)ncc2Cl)s1`, with 48% (active). As to `Cn1c(SCc2ccc(F)cc2)nc2ccc(C(=O)NCc3ccc(Cl)cc3)cc21`, the survival was 50% (inactive). For the compound `O=C(O)c1ccc(N2C(=O)c3[nH]nc(-c4ccccc4)c3C2c2cccc(F)c2)cc1` (stereo unspecified), the survival is 92% (inactive). For the compound `Cc1cccc(C(=O)NCCc2nc3ccccc3n2CCC(C)C)c1`, the survival was 99% (inactive). In the case of `COc1ccc(CNC(=O)Cn2c(=O)c3cccn3c3ccccc32)cc1`, the survival is 47% (inactive). With `CCOc1ccc2nc(NC(=O)c3ccccc3)sc2c1`, the survival is 41% (active). In the case of `COc1ccc(-c2nn3c(=O)cc(CN4CCN(C(=O)Nc5ccc(C)c(Cl)c5)CC4)nc3s2)cc1`, the survival was 78% (inactive).

Turning to `CCOc1ccc(CNCCSc2nnnn2C)cc1OC`, the survival is 65% (inactive). For `CCCCn1cnc2cc(NCc3ccc(OCC)cc3)ccc21`, the survival was 11% (active). For the compound `COc1ccc(C(CC(=O)Nc2cc(Cl)c(OC)cc2OC)N2Cc3ccccc3C2=O)cc1` (stereo unspecified), the survival was 0% (active).

In the case of `CC1CCCCC1NC(=O)CSc1nccc(=O)[nH]1` (stereo unspecified), the survival was 69% (inactive). Take `COc1cc(OC)c(OC)cc1CN1CCc2nc(N3CCN(C)CC3)ncc2C1`: the survival is 84% (inactive). For the compound `Cc1nc2ccc(S(=O)(=O)NCC(=O)Nc3ccc(F)cc3F)cc2s1`, the survival is 120% (inactive).

(Values after PubChem BioAssay AID463173 (ICCB-Longwood Screening Facility, Harvard Medical School, 2010).)
